Results as given in PubChem BioAssay (Tox21).
Values joined by “and” are separate entries in the source; they are usually repeats but may differ in a detail not shown here. Equal values may be shown once. Results filed as inconclusive are left out. The source holds several records for some structures; these can differ, active in one and inactive in another. Active and inactive are the calls of the source. Unless noted, the call rests on the fitted dose curve; in most records, active means well fitted curve in the direction sought with a large enough effect in the repeat runs; inconclusive means weak or mixed curves; inactive means no such curve, though single readings can be large; an effect the other way counts as inactive or inconclusive.

Experiments:
[1] = qHTS assay for small molecule agonists of the p53 signaling pathway (AID 651631; calls by dose curve; further: nearly all actives have a fitted effect of over 15% in size; further: potency means the concentration at half of the fitted maximal effect)
Method in brief: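 Read-out is beta-lactamase FRET fluorescence measured 2 h after substrate addition at room temperature, in HCT-116 cells with a p53 response element-driven reporter exposed to compounds for 16 h at 37 °C.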

[2] = qHTS assay for small molecules that induce genotoxicity in human embryonic kidney cells expressing luciferase-tagged ATAD5 (AID 651632); further: nearly all actives have a fitted effect of over 15% in size; further: potency means the concentration at half of the fitted maximal effect
Method in brief: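 Increased luciferase signal from ATAD5-tagged reporter cells indicates DNA-damage-driven ATAD5 induction. HEK293T cells are treated for 16 hr at 37C before detection with Amplite.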

[3] = qHTS assay for small molecule agonists of the p53 signaling pathway - cell viability (AID 651633; calls by dose curve; further: nearly all actives have a fitted effect of over 30% in size; further: potency means the concentration at half of the fitted maximal effect)
Method in brief: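 p53RE-bla cells, seeded at 4,000 per well and rested 5 h at 37 C/5% CO2, received compounds in DMSO for 16 h at 37 C. CellTiter-Glo was then added, and luminescence was read after 30 min at room temperature to gauge cytotoxicity.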

[4] = qHTS assay for small molecules that induce genotoxicity in human embryonic kidney cells expressing luciferase-tagged ATAD5 - cell viability (AID 651634; calls by dose curve; further: nearly all actives have a fitted effect of over 25% in size; further: potency means the concentration at half of the fitted maximal effect)
Method in brief: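 Cytotoxicity counterscreen in HEK293T cells bearing an ATAD5-luciferase reporter: live-cell protease activity measured by CellTiter-Fluor fluorescence after 15.5 hr compound exposure.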

[5] = qHTS assay for small molecule disruptors of the mitochondrial membrane potential - cell viability (AID 720634; calls by dose curve; further: nearly all actives have a fitted effect of over 20% in size; further: potency means the concentration at half of the fitted maximal effect)
Method in brief: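 After overnight attachment at 37 C, HepG2 cells received compound or DMSO vehicle for 1 hr. Viability is then taken from ATP-driven luminescence following a 30 min room-temperature CellTiter-Glo step.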

[6] = qHTS assay for small molecule disruptors of the mitochondrial membrane potential (AID 720635); further: potency means the concentration at half of the fitted maximal effect
Method in brief: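 HepG2 cells (2,000/well) attached overnight at 37C, then took compound for 1 hr at 37C, 5% CO2. Mito-MPS dye was added for 30 min; fluorescence was read at 490/535 nm (monomers) and 540/590 nm (aggregates).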

[7] = qHTS assay to test for compound auto fluorescence at 590 nm (red) in HepG2 cells (AID 720674)
Method in brief: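 Compound auto-fluorescence is scored relative to Rose Bengal sodium, measured at 540/590 nm in live HepG2 cultures after 1 hr compound contact (37 C, 5% CO2).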

[8] = qHTS assay to test for compound auto fluorescence at 535 nm (green) in HepG2 cells (AID 720675)
[9] = qHTS assay to test for compound auto fluorescence at 460 nm (blue) in HEK293 cells (AID 720678)
Method in brief: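 Blue-channel (Ex/Em 405/460 nm) intensity measured in HEK293 cultures after overnight compound exposure at 37C; signal expressed relative to triamterene. Cells plated 2,000 per well in 10% dialyzed FBS medium and allowed 4-5 hr to attach.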

[10] = qHTS assay to test for compound auto fluorescence at 590 nm (red) in HEK293 cells (AID 720679)
Method in brief: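 Red-channel autofluorescence (Ex/Em 540/590 nm; Rose Bengal sodium reference) was measured after overnight 37C, 5% CO2 exposure of attached HEK293 cells, 2,000 per well in medium with 10% dialyzed FBS.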

Measured: Potency

Cc1ncc[nH]1
inactive: all assays above

CCCCOCCOCCO
inactive: all assays above

C[C@]12CCC(=O)C=C1CC[C@@H]1[C@@H]2C(=O)C[C@@]2(C)[C@H]1CC[C@]2(O)C(=O)CO
not listed: [6]
inactive: all other assays above

CC(C)=CCCC(C)CCO (configuration not stated)
not listed: [6]
inactive: all other assays above

c1ccncc1
not listed: [6]
inactive: all other assays above

O=C1c2cccc(O)c2C(=O)c2c(O)cccc21
active: [1] 19.5 µM | [6] 2.37 µM and 3.1 µM
inactive: all other assays above

Cc1cccc(C(=O)O)c1
inactive: all assays above

O=C(Nc1ccc(Cl)cc1)Nc1ccc(Cl)c(Cl)c1
active: [1] 7.5 µM and 5.42 µM and 15.4 µM | [4] 9.44 µM | [5] 1.93 µM | [6] 150 nM and 68.2 nM and 86.3 nM
inactive: all other assays above

CCOC(=O)C(C#N)=C(c1ccccc1)c1ccccc1
not listed: [5] | [6]
inactive: all other assays above

c1ccc2c(c1)Oc1ccccc1S2
not listed: [6]
inactive: all other assays above

CC1=CCC(C(C)(C)O)CC1 (configuration not stated)
not listed: [5] | [6]
inactive: all other assays above

CCCCC(CC)COC(=O)c1ccc(N(C)C)cc1 (configuration not stated)
active: [6] 8.68 µM and 21.7 µM
inactive: all other assays above

O=Cc1ccccc1O
inactive: all assays above

c1cc(-c2ccncc2)ccn1
not listed: [6]
inactive: all other assays above

O=S(=O)(O)c1ccc(O)cc1
inactive: all assays above

CCC(C)CO (configuration not stated)
inactive: all assays above

O=C=Nc1ccc(Cc2ccc(N=C=O)cc2)cc1
inactive: all assays above

CC(C)Oc1ccc2c(=O)c(-c3ccccc3)coc2c1
active: [2] 1.19 µM and 2.66 µM
not listed: [6]
inactive: all other assays above

Nc1ncn([C@@H]2O[C@H](CO)[C@@H](O)[C@H]2O)c(=O)n1
668 nM (active) and inactive: [3]
active: [1] 2.11 µM and 4.86 µM | [4] 750 nM and 1.37 µM
inactive: all other assays above

OC1CCCCCCCCCCC1
active: [6] 55 µM and 54.5 µM
inactive: all other assays above

Cc1c(C(N)=O)cc([N+](=O)[O-])cc1[N+](=O)[O-]
inactive: all assays above

CCC(C)(O)CCCC(C)C (configuration not stated)
inactive: all assays above

CC(C)OC=O
inactive: all assays above

CC(=O)CC/C=C(\C)CCC=C(C)C
inactive: all assays above

O=C(Nc1ccc([N+](=O)[O-])cc1Cl)c1cc(Cl)ccc1O
active: [1] 298 nM and 611 nM | [3] 94.4 nM and 96.9 nM | [4] 596 nM and 2.43 µM | [6] 26.6 nM and 9.7 nM
75 nM (active) and inactive: [2]
inactive: all other assays above

O=CCCCC=O
inactive and 59 µM (active): [2]
active: [1] 29.8 µM and 33.2 µM and 61.1 µM
inactive: all other assays above

Cc1c(OCC(F)(F)F)ccnc1CS(=O)c1nc2ccccc2[nH]1 (configuration not stated)
active: [6] 54.5 µM
inactive: all other assays above

CN(C)CCC=C1c2ccccc2CCc2ccccc21
active: [1] 61.1 µM
not listed: [6]
inactive: all other assays above

O=C(/C=C/c1ccccc1)OCc1ccccc1
not listed: [5] | [6]
inactive: all other assays above

C#C[C@]1(O)CC[C@H]2[C@@H]3CCC4=Cc5oncc5C[C@]4(C)[C@H]3CC[C@@]21C
not listed: [5] | [6]
inactive: all other assays above

Nc1ccc(Cl)cc1Cl
inactive: all assays above

CC(C)OB(OC(C)C)OC(C)C
inactive: all assays above

O=C(c1ccccc1)c1ccc(O)cc1O
active: [6] 27.8 µM and 61.1 µM
not listed: [5]
inactive: all other assays above

CCCCOCCOCCOCCO
not listed: [5] | [6]
inactive: all other assays above

CC(C)=CCC/C(C)=C\CO
not listed: [6]
inactive: all other assays above

Cc1cccc(N(C)C(=S)Oc2ccc3ccccc3c2)c1
inactive and 17.2 µM (active): [3]
inactive and 21.7 µM (active): [6]
active: [5] 17.2 µM
inactive: all other assays above

CC(CCC(=O)O)(c1ccc(O)cc1)c1ccc(O)cc1
inactive: all assays above

Nc1ncnc2nc[nH]c12
not listed: [6]
inactive: all other assays above

C[C@]12CC[C@H]3[C@@H](CCC4=CC(=O)CC[C@@]43C)[C@@H]1CC[C@@H]2C(=O)CO
inactive: all assays above

CC(=O)c1ccccn1
not listed: [3]
inactive: all other assays above

Cc1ccc(C)c(O)c1C
not listed: [3]
inactive: all other assays above

CCCCC(CC)COP(=O)(OCC(CC)CCCC)OCC(CC)CCCC (configuration not stated)
not listed: [3]
inactive: all other assays above
